The values that follow come from PubChem BioAssay (NCATS).

Structures are written as SMILES. Inconclusive results are not listed. The source made the active and inactive calls. Unless noted, the call rests on the fitted dose curve; in most records, active means well fitted inhibition curve with a large enough effect; inconclusive means small, poorly fitted or top-dose-only effect; inactive means flat fitted curve, though single readings scatter. Where only a bound is given, the exact number is not on record here.

Assay [1] is described as follows: AP1 Signaling Pathway (AID 357; active means well fitted curve in either direction with a large enough effect, not every such curve was filed as active; further: on the % scale 0 is the no-effect control and ±100 the full control effect). In a few lines:
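ME-180 cells with beta-lactamase reporter under AP-1 response element, stimulated with EC50 EGF; compounds tested in titration series, 5 h at 37 °C. CCF4 substrate added 2.5 h at room temperature; 460/530 nm emission ratio gave %activity and AC50.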

Assay [2] can be described thus: Stat Signaling Pathway (AID 446; active means well fitted curve in either direction with a large enough effect, not every such curve was filed as active;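 further: ME-180 cervical cancer cells given 40 pM IL-6 alongside compound; SIE-controlled beta-lactamase reporter measured as 460/530 nm FRET emission ratio; on the % scale 0 is the no-effect control and ±100 the full control effect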). The method in brief: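 Screening format detects activators and inhibitors alike: ME-180 SIE-bla cells stimulated at 40 pM IL-6 for 5 hrs with compound, then dual-emission beta-lactamase read at 405 nm excitation.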
The target in assay [3] is Mitogen-activated protein kinase 10 (Mus musculus) (UniProt Q61831). Kind of assay: JNK3 AlphaScreen Assay (AID 530; active means well fitted curve in either direction with a large enough effect, not every such curve was filed as active;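 further: kinase came from lysate of stimulated human HepG2 cells; signal reports phosphorylation of biotinylated GST-cJun 1-79 at Ser73 with 10 µM ATP; on the % scale 0 is the no-effect control and ±100 the full control effect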). The method in brief:
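JNK3 came from HepG2 lysates pre-activated with IL-1beta and TNF-alpha and phosphorylated biotinylated GST-cJun (1-79) at 10 uM ATP, pH 7.6, room temperature. Compounds were titrated. AlphaScreen signal used anti-phospho-cJun (Ser73) antibody.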

Assay [4] deals with 3',5'-cyclic-AMP phosphodiesterase 4B (Homo sapiens) (UniProt Q07343). The experiment in a line: qHTS Assay for Inhibitors of PDE-IV (AID 607; active means well fitted activation curve with a large enough effect in the main read-out, with a control signal flat, not every such curve was filed as active; further: % of control where 0% means no effect). The method in brief:
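The readout is membrane depolarisation from a cAMP-sensing CNG channel, detected with a potential dye at ex 535/em 590. Cells were HEK293-derived (endogenous PDE-IV) at 1000 cells/well, titrated up to 22.9 uM final.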

Assay [5] is described as follows: qHTS Assay for Lipid Storage Modulators (AID 1519; calls by dose curve). As to conditions: Drosophila S3 cells, BODIPY lipid droplet/cell ratio, laser cytometry, cells loaded with oleic acid; for activity change, negative = inhibition: at 25.7 µM (top of the series). The method in brief:
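Cells seeded at 5,000 per well were treated with compounds over a concentration series and loaded with oleic acid (400 uM, as added). Lipid droplet fluorescence (488 nm excitation, 500-530 nm channel) was read by laser-scanning cytometry and normalized to 20 uM Triacsin C.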

Assay [6] is described as follows: qHTS profiling for inhibitors of Plasmodium falciparum proliferation (AID 504749). Further: nearly all actives have a fitted effect of over 60% in size. Further: potency means the concentration at half of the fitted maximal effect.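 On activity, negative = inhibition: 0% = DMSO vehicle and full inhibition = artemisinin control.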 As to conditions: P. falciparum in erythrocytes, SYBR Green DNA, 72 h. The method in brief: (§1)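 P. falciparum-infected erythrocytes (0.3% parasitemia, 2.5% hematocrit final) were exposed to compounds for 72 h at 37 C in 5% CO2, then lysed with SYBR Green buffer overnight at room temperature; parasite DNA fluorescence was normalized to artemisinin and DMSO controls.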

The test system of assay [7] is C2A. The assay is described as above. Conditions: P. falciparum in erythrocytes, SYBR Green DNA, 72 h; series mostly up to 12.8 µM. The method in brief: as §1
The subject of assay [8] is CP191. The assay is described as above. As to conditions: P. falciparum in erythrocytes, SYBR Green DNA, 72 h; series mostly up to 12.8 µM. The method in brief: as §1
Assay [9] concerns CP217. The description is as above. Conditions: P. falciparum in erythrocytes, SYBR Green DNA, 72 h; series mostly up to 12.8 µM. The method in brief: as §1
For assay [10], the system named is CP238. The assay is described as above. Conditions: P. falciparum in erythrocytes, SYBR Green DNA, 72 h; series mostly up to 12.8 µM. The method in brief:
as §1

Assay [11] has as its system CP250. Described as above. As to conditions: P. falciparum in erythrocytes, SYBR Green DNA, 72 h; series mostly up to 12.8 µM. In a few lines: as §1
The test system of assay [12] is CP256. Described as above. As to conditions: P. falciparum in erythrocytes, SYBR Green DNA, 72 h; series mostly up to 12.8 µM. The method in brief:
as §1

Assay [13] deals with FAB9. The assay is described as above. As to conditions: P. falciparum in erythrocytes, SYBR Green DNA, 72 h; series mostly up to 12.8 µM. In a few lines:
as §1

The test system of assay [14] is JCK. The assay is described as above. As to conditions: P. falciparum in erythrocytes, SYBR Green DNA, 72 h; series mostly up to 12.8 µM. In a few lines:
as §1

The test system of assay [15] is PC49. The assay is described as above. As to conditions: P. falciparum in erythrocytes, SYBR Green DNA, 72 h; series mostly up to 12.8 µM. The method in brief:
as §1

Assay [16] concerns SC27B. The assay is described as above. As to conditions: P. falciparum in erythrocytes, SYBR Green DNA, 72 h; series mostly up to 12.8 µM. In a few lines:
as §1

For assay [17], the target named is Glucocorticoid receptor (Homo sapiens) (UniProt P04150). Kind of assay: GR-GFP Redistribution (AID 450;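 active means compounds whose dose series gives a full or clear partial fitted curve of increased nuclear translocation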; further: potency means the concentration at half of the fitted maximal effect). As to conditions: U2OS GR-GFP nuclear translocation, laser cytometry, 2 h.
Sequence of Glucocorticoid receptor (Homo sapiens) (P04150 whole entry, looked up, the tested form may be a part): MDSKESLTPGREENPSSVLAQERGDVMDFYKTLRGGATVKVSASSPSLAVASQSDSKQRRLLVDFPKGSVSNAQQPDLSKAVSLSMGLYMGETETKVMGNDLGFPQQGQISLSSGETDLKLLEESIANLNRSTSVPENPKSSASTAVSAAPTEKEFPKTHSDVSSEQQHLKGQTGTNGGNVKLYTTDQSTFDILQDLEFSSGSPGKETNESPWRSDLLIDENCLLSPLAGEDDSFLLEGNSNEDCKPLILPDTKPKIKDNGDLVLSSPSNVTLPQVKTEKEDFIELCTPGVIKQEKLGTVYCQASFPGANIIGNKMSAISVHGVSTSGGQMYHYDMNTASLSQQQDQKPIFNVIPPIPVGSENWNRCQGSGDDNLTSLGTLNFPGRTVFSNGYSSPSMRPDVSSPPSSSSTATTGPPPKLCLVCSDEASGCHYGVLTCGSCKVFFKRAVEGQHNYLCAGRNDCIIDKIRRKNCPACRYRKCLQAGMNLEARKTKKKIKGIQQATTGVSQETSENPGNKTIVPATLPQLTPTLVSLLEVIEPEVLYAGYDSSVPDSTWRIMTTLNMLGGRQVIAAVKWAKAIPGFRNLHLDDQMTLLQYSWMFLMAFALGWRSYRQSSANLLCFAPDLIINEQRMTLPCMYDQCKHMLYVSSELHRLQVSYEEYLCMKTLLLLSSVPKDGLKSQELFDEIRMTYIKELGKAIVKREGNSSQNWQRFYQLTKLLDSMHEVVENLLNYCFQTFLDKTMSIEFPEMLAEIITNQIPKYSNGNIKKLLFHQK
The target is the same in assay [18]. Kind of assay: GR-EFC Redistribution (AID 451; calls by dose curve; further: potency means the concentration at half of the fitted maximal effect). As to conditions: CHO-K1 GR-EFC translocation, beta-gal luminescence, 2 h. The method in brief: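 CHO-K1 cells stably expressing nuclear-localized β-gal enzyme acceptor and GR fused C-terminally to the enzyme donor fragment; ligand-driven nuclear translocation restores β-gal by complementation. Compounds titrated up to 46 uM final, 2 h at 37 °C; luminescence read.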

The target in assay [19] is Ubiquitin carboxyl-terminal hydrolase 1 (Homo sapiens) (UniProt O94782). The experiment in a line: Inhibitors of USP1/UAF1: Pilot qHTS (AID 504865).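 Further: rhodamine fluorescence freed from ubiquitin-rhodamine substrate followed over time; top concentration of the series differs between compounds; on the % scale 0 is the no-effect control and ±100 the full control effect; nearly all actives have a fitted effect of over 35% in size.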 In a few lines:
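In 50mM HEPES pH 7.8 containing 0.5mM EDTA, 1mM TCEP, 0.1 mg/ml BSA and 0.01% Tween-20, 1nM USP1/UAF1 is exposed to compound for 15 min, then Ub-Rho (150nM final) is added and fluorescence is read over time.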

Assay [20] in a line: NFAT Signaling Pathway (AID 444; active means well fitted curve in either direction with a large enough effect, not every such curve was filed as active;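 further: carbachol stimulus at about its EC50 of 1 µM final; on the % scale 0 is the no-effect control and ±100 the full control effect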). Conditions: Jurkat NFAT-bla M1, carbachol, beta-lactamase ratio, 5 h; at 17.2 µM (top of the series) unless noted. The method in brief:
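Jurkat cells carrying an NFAT-driven β-lactamase reporter and co-transfected muscarinic M1 receptor were treated with compound plus carbachol (1 uM final, an EC50 level) for 5 h at 37 °C. CCF4 loading followed for 1 h at RT; 460/530 nm ratio gave %activity.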

Setting [21] is: measured here: cell count channel max response.
The mark [22] stands for this setting: measured here: lipid channel max response.
Where [23] appears, read: at 12.8 µM (top of the series), parasite line A.
[24] abbreviates: at 12.8 µM (top of the series), parasite line B.

Sequence of Ubiquitin carboxyl-terminal hydrolase 1 (Homo sapiens) (O94782 whole entry, looked up): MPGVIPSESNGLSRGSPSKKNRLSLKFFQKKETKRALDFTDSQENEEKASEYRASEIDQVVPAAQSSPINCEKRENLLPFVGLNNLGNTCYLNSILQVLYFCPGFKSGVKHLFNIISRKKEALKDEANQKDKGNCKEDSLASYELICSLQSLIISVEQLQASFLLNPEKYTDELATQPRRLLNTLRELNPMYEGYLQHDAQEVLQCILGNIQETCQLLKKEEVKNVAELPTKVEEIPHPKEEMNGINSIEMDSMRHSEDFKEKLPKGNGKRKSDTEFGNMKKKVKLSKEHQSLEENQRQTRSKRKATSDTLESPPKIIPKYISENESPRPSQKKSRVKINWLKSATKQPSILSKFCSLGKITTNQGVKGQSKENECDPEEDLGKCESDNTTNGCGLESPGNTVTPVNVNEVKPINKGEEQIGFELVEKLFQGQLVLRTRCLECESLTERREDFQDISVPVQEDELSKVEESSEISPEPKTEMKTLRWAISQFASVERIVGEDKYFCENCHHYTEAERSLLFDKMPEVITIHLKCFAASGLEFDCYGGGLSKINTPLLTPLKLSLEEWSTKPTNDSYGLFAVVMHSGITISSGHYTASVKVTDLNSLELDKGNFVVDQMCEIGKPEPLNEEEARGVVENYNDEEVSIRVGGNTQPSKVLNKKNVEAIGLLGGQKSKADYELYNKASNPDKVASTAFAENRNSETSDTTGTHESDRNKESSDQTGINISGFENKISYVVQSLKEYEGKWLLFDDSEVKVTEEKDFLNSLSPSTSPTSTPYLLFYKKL
Sequence of 3',5'-cyclic-AMP phosphodiesterase 4B (Homo sapiens) (Q07343 whole entry, looked up): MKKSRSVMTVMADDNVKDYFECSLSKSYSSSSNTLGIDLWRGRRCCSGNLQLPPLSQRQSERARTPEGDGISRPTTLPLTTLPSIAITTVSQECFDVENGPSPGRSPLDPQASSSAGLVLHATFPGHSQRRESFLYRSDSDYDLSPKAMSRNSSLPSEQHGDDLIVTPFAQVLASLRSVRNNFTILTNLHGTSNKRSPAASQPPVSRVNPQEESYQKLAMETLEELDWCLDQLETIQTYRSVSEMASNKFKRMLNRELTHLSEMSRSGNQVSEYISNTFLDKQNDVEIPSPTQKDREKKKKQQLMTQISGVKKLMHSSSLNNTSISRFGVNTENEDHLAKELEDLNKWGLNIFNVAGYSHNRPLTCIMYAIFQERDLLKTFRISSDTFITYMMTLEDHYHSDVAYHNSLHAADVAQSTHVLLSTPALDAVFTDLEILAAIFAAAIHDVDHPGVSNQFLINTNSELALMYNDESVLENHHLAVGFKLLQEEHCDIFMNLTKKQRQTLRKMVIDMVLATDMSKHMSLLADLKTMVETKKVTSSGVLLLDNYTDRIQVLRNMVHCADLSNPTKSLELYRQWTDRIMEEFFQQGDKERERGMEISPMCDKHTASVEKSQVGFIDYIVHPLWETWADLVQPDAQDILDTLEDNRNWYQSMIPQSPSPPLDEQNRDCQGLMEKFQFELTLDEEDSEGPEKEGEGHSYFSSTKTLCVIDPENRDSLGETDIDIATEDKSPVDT

With `COc1cc2nc(N3CCN(C(=O)[C@@H]4COc5ccccc5O4)CC3)nc(N)c2cc1OC`, the outcome in assay [1], in assay [2] and in assay [4] was inactive. Further, the Potency result in assay [3], in assay [7], in assay [9], in [10], in assay [11] and in assay [12] was “inactive” throughout. Besides, the Potency result in assay [13], in [14], in assay [15] and in assay [16] was “inactive” throughout. In addition, the activity change, negative = inhibition in assay [5] was -1.08% (inactive). Further, the max response in assay [5] (setting [21]) is -1.2%; in [5] (setting [22]), -1.61%. The activity, negative = inhibition in assay [6] (at 28.7 µM (top of the series), parasite line B) was -13.1% (inactive). In addition, in [8], the Potency was 7.94 µM (active).
For `COc1cc2cc3c4cc(OC)c(OC)cc4cc[n+]3c(C)c2cc1OC`, the outcome in [1], in [2] and in [4] was inactive. Further, the Potency in assay [17] and in assay [18] was > 20.6 µM (inactive) each time. In assay [5], the activity change, negative = inhibition was 0.187% (inactive). In addition, the max response in assay [5] (setting [21]) was -9.25%; in assay [5] (setting [22]) it was -9.88%. In addition, the Potency result in [19] is “inactive”.
On to `C[C@H]1CC[C@@H]2[C@@H](C)[C@H]3[C@H](C[C@H]4[C@@H]5CC=C6C[C@@H](O[C@]7(O[C@H]8O[C@@H](C)[C@@H](O)[C@@H](O)[C@@H]8O)C[C@@H](O[C@@H]8O[C@H](CO)[C@@H](O)[C@H](O)[C@@H]8O)[C@@H](O)[C@H](CO)O7)CC[C@]6(C)[C@H]5CC[C@@]34C)N2C1`, for which the molecule was classed as inactive in assay [1], in [2] and in [4]. For the same molecule, the Potency in assay [17] was > 20.6 µM (inactive). The Potency result in assay [3] and in assay [19] was “inactive” each time. For the same molecule, the activity change, negative = inhibition in [5] was -0.703% (inactive). For the same molecule, the max response in assay [5] (setting [21]) is -8.96%; in assay [5] (setting [22]), -10.1%.
As for `Cn1nnnc1SCC1=C(C(=O)O)N2C(=O)[C@@H](NC(=O)[C@@H](O)c3ccccc3)[C@@H]2SC1`, the molecule was classed as inactive in [1], in [2] and in assay [4]. Moreover, the activity change, negative = inhibition is -2.02% (inactive) in assay [20] and 2.73% (inactive) in assay [5]. The Potency in [17] and in [18] was > 20.6 µM (inactive) throughout. For the same molecule, the Potency entry in [3], in assay [19], in [7], in assay [8], in [9] and in assay [10] was “inactive” throughout. Also, the Potency entry in assay [11], in assay [12], in [13], in assay [14], in assay [15] and in assay [16] was “inactive” in each case. Also, the max response is -4.52% in [5] (setting [21]) and -13.8% in assay [5] (setting [22]). Besides, the activity, negative = inhibition in [6] (setting [23]) is 11.7% (inactive); in assay [6] (setting [24]), 11% (inactive).
For the molecule `CC[C@](C)(CN(C)C)OC(=O)c1ccccc1`, the molecule was called inactive in [1], in assay [2] and in [4]. Besides, the activity change, negative = inhibition in assay [20] was -26.6% (inactive); in assay [5], -5.12% (inactive). Further, the Potency in assay [17] and in [18] was > 20.6 µM (inactive) in each case. Also, the Potency result in [3], in [19], in [7], in [8], in assay [9] and in assay [10] was “inactive” throughout. In addition, the Potency result in assay [11], in [12], in [13], in assay [14], in [15] and in assay [16] was “inactive” throughout. Also, the figures for the max response in assay [5] (setting [21]) and in assay [5] (setting [22]) were -9.58% and -16.2%, respectively. Besides, the values for the activity, negative = inhibition in [6] (setting [23]) and in assay [6] (setting [24]) were 5.48% (inactive) and 4.88% (inactive), respectively.
